The list is not random: actives were taken first. Their share in the collection is about 3.5%.
PPC-1+TRAIL kill = kills PPC-1 cancer cells in the presence of TRAIL. PPC-1 cells + TRAIL, ATPLite viability luminescence. cell killing (% activity), % at 4 µM or 5 µM. 0.41% of 220,000 active;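 active = cell killing above 50% in the first pass at 4 µM, then a duplicate retest at 5 µM averaging 50% or more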;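 note: plate controls were cells with TRAIL plus DMSO for no effect and medium-only wells lacking cells for full effect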
TWEAK Fn14 block = blocks TWEAK-Fn14 interaction in a reporter cell assay. TWEAK-stimulated Fn14 reporter cells, luciferase luminescence, 8 h. inhibition, % at 10 µM. 2% of 360,000 active; in the data active = inhibition above about 50%
TRAIL sens C8 = caspase-8 TRAIL sensitization; NB7+C8 cells + TRAIL, ATPlite viability luminescence; inhibition (viability loss, TRAIL sensitization), % at 10 µM; 1% of 360,000 active; AID 624354;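 active = compounds causing at least 50% loss of cell viability in the single-dose screen, relative to plate controls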
TROY signal inh = blocks TROY-dependent signaling in reporter cells | Q293 LMP1-TROYcd NF-kB luciferase reporter, 4 h | inhibition, % at 10 µM | 0.98% of 360,000 active | AID 1347056;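 active = compounds whose plate-normalised and pattern-corrected inhibition of the luciferase reporter signal at the single screening dose is 50% or more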
HSP90 refold inh = inhibitors of HSP90 luciferase refolding in rabbit reticulocyte lysate. luciferase refolding luminescence, 3 h. inhibition, % at 5.6 µM. 0.91% of 290,000 active;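 active = inhibition above the screen-wide mean plus 3 SD, computed separately per campaign, cut at about 16% in these data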;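 note: 0% = DMSO wells and 100% = 60 µM geldanamycin wells; inhibitors lower the luminescence because luciferase stays unfolded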
Platelet DG rel = platelet dense granule release activity; human platelet-rich plasma, SFLLRN dense granule ATP release, luminescence; inhibition, %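 (compounds screened at 7.5 µM in platelet-rich plasma)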; 0.22% of 300,000 active;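 active = mean replicate score, as percent of positive control, at or above 50; inconclusive = mean below 50 but at least one replicate at or above 50; inactive = mean and every replicate below 50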
HSP90 inh confirm = confirmation of HSP90 inhibitors. shares compounds with HSP90 refold inh. rabbit reticulocyte lysate, luciferase refolding luminescence, 3 h. inhibition, % at 5.9 µM. 64% of 2,300 active; in the data active = inhibition above about 18%;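 note: 0% = vehicle wells and 100% = reference inhibitor wells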
FLuc counter = firefly luciferase inhibition, HSP90 counter-screen | 48% of 2,300 active | shares compounds with HSP90 refold inh | AID 1847 | inhibition, % at 5.9 µM | purified native firefly luciferase, luminescence;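 active = inhibition above the mean inhibition of all tested sample wells plus 3 SD, cut at about 10% in these data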;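 note: 0% = DMSO with luciferase and 100% = wells lacking luciferase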
Target sequence (P08659 whole entry, looked up): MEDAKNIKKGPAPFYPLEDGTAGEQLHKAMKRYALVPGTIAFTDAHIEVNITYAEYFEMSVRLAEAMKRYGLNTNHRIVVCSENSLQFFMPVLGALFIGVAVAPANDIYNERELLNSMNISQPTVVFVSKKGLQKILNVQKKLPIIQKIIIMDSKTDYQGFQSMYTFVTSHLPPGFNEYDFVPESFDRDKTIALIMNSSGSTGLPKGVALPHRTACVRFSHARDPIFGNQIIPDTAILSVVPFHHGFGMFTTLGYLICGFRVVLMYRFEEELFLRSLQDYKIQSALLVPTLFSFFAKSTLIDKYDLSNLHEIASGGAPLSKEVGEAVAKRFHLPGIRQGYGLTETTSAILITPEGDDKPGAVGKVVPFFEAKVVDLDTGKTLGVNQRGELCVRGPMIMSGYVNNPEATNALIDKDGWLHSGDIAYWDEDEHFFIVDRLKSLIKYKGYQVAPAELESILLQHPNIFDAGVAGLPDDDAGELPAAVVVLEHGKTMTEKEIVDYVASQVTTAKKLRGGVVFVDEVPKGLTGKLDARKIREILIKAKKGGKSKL
* = called active by the depositor; ? = inconclusive; · = not tested or not shown.

SMILES	PPC-1+TRAIL kill	TWEAK Fn14 block	TRAIL sens C8	TROY signal inh	HSP90 refold inh	Platelet DG rel	HSP90 inh confirm	FLuc counter
C/C(=N\Nc1ccc(Cl)c(C(=O)O)c1)c1cccc2ccccc12	·	0	13	-32	2	0	·	·
O=C(N/N=C/c1cccnc1)c1cccc(Cl)c1	·	-12	1	-22	-5	0	·	·
COc1ccccc1C(=O)NCCn1cc(SCC(=O)NCC2CCCO2)c2ccccc21 (stereo not drawn)	·	9	-2	0	1	1	·	·
CC(C)C1Oc2ccccc2N(CC(=O)NC2CCCCC2)C1=O (stereo not drawn)	·	-5	-10	-10	3	-4	·	·
O=C(O)c1ccc(NC(=S)NC(=O)c2cncc(Br)c2)cc1	·	-12	-7	47	51*	-7	25*	-2
O=c1oc2ccc(Cl)cc2nc1/C=C(\O)c1ccco1	12	14	14	11	82*	-8	79*	-5
Cc1cc(NC2CCCC2)n2nc(C)c(-c3ccccc3)c2n1	·	-31	-1	-31	0	-1	·	·
CC(C)CN(CCCNC(=O)CN1C(=O)COc2ccc(S(=O)(=O)N3CCCC3)cc21)CC(C)C	-10	-1	6	-28	22*	-2	-4	-5
COc1ccc(Cl)cc1C(=O)Nc1nc2ccccc2[nH]1	·	95*	81*	71*	71*	14	87*	77*
NC(=S)N/N=C/c1ccc(C23CC4CC(CC(C4)C2)C3)cc1	·	·	·	·	24*	0	8	-32
COc1cccc(/C=N/Nc2ncccc2[N+](=O)[O-])c1OC	24	100*	10	75*	67*	82*	77*	70*
Cc1cc(=O)[nH]c(N2CCN(c3ccc(Cl)cc3)CC2)n1	·	-4	-4	1	-2	0	·	·
CC(C)(C)c1ccc(-c2conc2N)cc1	16	-3	25	-55	69*	6	-5	-14
O=C(Nc1ccc2c(c1)OCCO2)c1ccc(Cl)cc1	·	25	59*	-40	19*	8	25*	15*
CCOc1cc(/C=N/Nc2ccc(C(=O)O)cc2)ccc1OC(=O)c1ccccc1C	12	35	-11	20	12	-3	·	·
COc1cc(C2NC(=O)NC(c3ccccc3)=C2C(C)=O)c(Br)c(Br)c1O (stereo not drawn)	·	0	-1	7	18*	3	0	-2
O=C(NNC(=O)c1cccc2ccccc12)c1ccccc1O	·	-14	-1	-42	-3	0	·	·
COc1ccc(C(=O)c2coc3ccc(O)c(CN(C)C)c23)cc1	-12	-9	-3	17	35*	29	-6	-13
O=C(Nc1ccccc1)c1ccccc1CCc1ccccc1	12	14	-5	-25	-1	0	·	·
O=C(CSc1nnc(-c2ccccc2)o1)N1CCCCC1	·	10	-2	-27	21*	10	2	-19
Cc1ccc([C@H]2C[C@@H](n3cc(-c4ccc(F)cc4)nn3)[C@H](O)CN2C(=O)c2cccs2)cc1	·	2	-2	8	·	·	·	·
O=C1COc2ccc(C(=O)COc3ccc([N+](=O)[O-])cc3)cc2N1	14	-20	-2	11	-2	2	·	·
CCOC(=O)c1c(-n2cnnn2)sc2c1CCCC2	-1	-10	10	-4	4	0	·	·
CCCCCCCCc1nnc(NC(=O)c2ccco2)s1	15	0	-5	-12	25*	-6	-3	-6
CN1C(=O)N(CC(=O)N2CCN(S(=O)(=O)c3ccc4c(c3)CCC4)CC2)C(=O)C12CCCCC2	·	10	1	-10	·	·	·	·
SMILES	PPC-1+TRAIL kill	TWEAK Fn14 block	TRAIL sens C8	TROY signal inh	HSP90 refold inh	Platelet DG rel	HSP90 inh confirm	FLuc counter
O=C(COC(=O)C1CCCC1)Nc1ncc(Cl)cc1Cl	·	-10	-1	-13	·	-8	·	·
O=C(O)c1ccc(N/N=C/c2c(F)cccc2Cl)cc1	·	95*	11	35	80*	3	82*	76*
Cc1ccc(Nc2nnc(SCC(=O)Nc3ncc(S(=O)(=O)c4ccc([N+](=O)[O-])cc4)s3)s2)cc1	25	29	33	-14	0	-5	·	·
Cn1c2ccccc2c(=O)c2cc(C#Cc3cccc(N)c3)ccc21	·	-117	-5	-52	·	·	·	·
COc1ccc(C(=O)NCCn2cc(SCC(=O)NCC3CCCO3)c3ccccc32)cc1 (stereo not drawn)	·	84*	0	59*	29*	2	15	3
O=C1CC(c2ccc3c(c2)OCO3)Sc2nc3ccccc3n21 (stereo not drawn)	-8	89*	31	84*	47*	-1	72*	69*
O=C(O)CSCC(=O)Nc1ccc(C2CCCCC2)cc1	22	92*	2	83*	52*	4	57*	-14
Cc1cccc(N(C(=O)C(F)(F)F)C(C(=O)NC2CCCCC2)c2cccs2)c1 (stereo not drawn)	22	-18	-3	-45	-3	15	·	·
O=C(NNc1cc(C(F)(F)F)nc2ccccc12)Nc1cccc(Cl)c1	7	5	6	16	3	6	·	·
Cc1ncc(CO)c(CO)c1OCC(O)CN1CCN(c2ccc(F)cc2)CC1 (stereo not drawn)	·	-17	-9	2	·	·	·	·
COc1cc(Br)c(C(=O)c2nccc3cc(OC)c(OC)cc23)cc1OC	·	2	5	0	42*	1	19*	-3
Cc1[nH]n(-c2ccccc2)c(=O)c1C(c1ccc(O)c([N+](=O)[O-])c1)c1c(C)[nH]n(-c2ccccc2)c1=O	·	-12	-1	-38	26*	-1	-3	-3
CN(C)c1cc(O)c(C(=S)Nc2ccccc2)c(N(C)C)c1	8	12	-9	-9	0	3	·	·
O=C(Nc1ccc(C(=O)NCCCN2CCN(c3ccc(F)cc3)CC2)cc1)C1=CSCCO1	·	12	11	-5	30*	2	-3	-6
Cc1ccc(NC(=O)c2cc3ccccc3oc2=N)cc1	·	98*	49	38	55*	7	20*	31*
O=C(Nc1ccc(Br)cc1)c1ccc2ncsc2c1	·	6	1	-41	43*	2	45*	28*
COc1cc(CNCCN2CCOCC2)ccc1OCc1ccc(Cl)cc1	-17	5	17	-60	-2	-7	·	·
COc1ccc(-c2c(C#N)c(N)nc3sc(C(=O)c4ccccc4)c(N)c23)cc1	-17	30	-6	25	-2	12	·	·
CN(C)c1ccc(N=Nc2nc3ccccc3n2C)cc1	5	104*	95*	90*	21*	182*	19*	93*
CCc1cccc(C)c1NC(=O)CN1C(=O)NC(C)(CCC(C)C)C1=O (stereo not drawn)	·	17	-5	-1	·	·	·	·
O=C(NCc1ccccc1)C1c2ccccc2OCC(=O)N1Cc1ccc2c(c1)OCO2 (stereo not drawn)	·	21	-9	-3	·	·	·	·
Cc1nc(C(F)(F)F)ccc1C(=O)N1CCC(C)(C(=O)NS(=O)(=O)C2CC2)C1 (stereo not drawn)	·	-4	-9	-15	·	·	·	·
